Compounds with a hit are over-represented: about 28% of the library has one in this group of screens.
CYP2C19 inh – human CYP2C19 inhibition. inhibition, % at 5 µM. 96,000 compounds, 21% hits. AID 778. CYP2C19 Supersomes, luciferin-H EGE luminescence, 30 min;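 active means CYP2C19 inhibition above a set limit at 5 µM in the primary screen, cut at about 50% in these data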;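 further: plate controls were negative control wells for no effect and 2.5 mM tranylcypromine positive control for full effect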
Target sequence (P33261 whole entry, looked up): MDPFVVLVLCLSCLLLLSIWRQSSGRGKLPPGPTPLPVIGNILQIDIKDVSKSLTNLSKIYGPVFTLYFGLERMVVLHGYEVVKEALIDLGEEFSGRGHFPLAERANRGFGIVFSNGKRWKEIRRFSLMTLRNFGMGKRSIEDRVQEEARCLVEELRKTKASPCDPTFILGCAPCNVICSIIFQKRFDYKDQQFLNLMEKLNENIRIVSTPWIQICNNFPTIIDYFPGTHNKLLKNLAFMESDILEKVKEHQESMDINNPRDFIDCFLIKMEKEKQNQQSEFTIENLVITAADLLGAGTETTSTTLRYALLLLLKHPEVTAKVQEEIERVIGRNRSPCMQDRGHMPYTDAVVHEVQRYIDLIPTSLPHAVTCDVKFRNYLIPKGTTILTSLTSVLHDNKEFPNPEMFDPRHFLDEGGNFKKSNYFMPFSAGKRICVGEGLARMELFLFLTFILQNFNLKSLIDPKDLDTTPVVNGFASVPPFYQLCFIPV
hDAT+cocaine – modulates human dopamine transporter uptake under cocaine; Q01959; LLC-PK1 hDAT cells, [14C]-dopamine uptake with cocaine IC80; actives deviate in either direction; B-score at 10 µM; 110,000 compounds, 1.3% hits; AID 449768;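 active means Z score or B-score, a plate-position-corrected score, falls beyond the plate's 99.7% confidence bounds, in either direction; inactive means both scores lie inside the 99.7% bounds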;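 further: scored against the spread of the other compound wells on the same plate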
CYP2C19 activ – increases human CYP2C19 enzyme activity; activation factor at 5 µM; 96,000 tested, under 10 active; recombinant CYP2C19, luciferin-H EGE luminescence; hits give high values; 0 = fully inhibited enzyme, 1 = untreated enzyme;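 active means activation factor of at least 2 at 5 µM in the primary screen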;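 further: 0 = wells with 2.5 mM tranylcypromine and 1 = vehicle-only wells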
CYP2C9 activ – increases human cytochrome P450 2C9 activity; 96,000 compounds, 1.4% hits; activation factor at 5 µM; recombinant CYP2C9, luciferin-H conversion, luminescence; hits give high values; factor 1 = untreated enzyme, 0 = blocked; AID 1024;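 active means activation factor of 2 or more for CYP2C9 at a 5 µM dose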;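 further: 0 = sulfaphenazole-blocked wells and 1 = vehicle-only wells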
D1 allo mod – D1 dopamine receptor (human) allosteric modulation | P21728 | HEK293 D1, CRE-luciferase, dopamine EC30 potentiation; actives deviate in either direction | B-score at 10 µM | 58,000 compounds, 5.9% hits | AID 641;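 active means luminescence count or its row- and column-corrected plate score outside the 99.7% band of the plate's sample wells, on either side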
CYP2C9 inh – human CYP2C9 inhibition; CYP2C9 Supersomes, luciferin-H conversion, luminescence; 96,000 compounds, 20% hits; AID 777; inhibition, % at 5 µM;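 active means blocking of liver enzyme CYP2C9 beyond about 50% at 5 µM, limit read from the data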
The depositor's hits bear a star; x = no result given.

SMILES	CYP2C19 inh	hDAT+cocaine	CYP2C19 activ	CYP2C9 activ	D1 allo mod	CYP2C9 inh
N#C/C(=C1\C(=O)Nc2c(Cl)cc(Cl)cc21)c1nnc2n1CCCCC2	-5.2	0.525	1.1	1	x	4.5
COc1ccc(CCN(C)C(=O)N2CCOCC2)cc1OC	12.3	-0.69	0.9	1.1	0.00816	-14.2
O=C(Cn1c(=O)[nH]c2ccsc2c1=O)N1CCN(c2ccc(F)cc2)CC1	x	-0.781	x	x	0.0164	x
O=C(O)c1ccc(N(c2ccccc2)c2ccccc2)cc1	x	0.246	x	x	x	x
C=C(C)c1cccc(C(C)(C)NC(=O)N2CCN(CC)CC2)c1	x	-0.79	x	x	-1.7	x
COc1ccc([C@H]2/C=C\CN(C(=O)C3CC3)[C@@H](C)C(=O)N2Cc2ccc(F)cc2)cc1	x	0.439	x	x	x	x
CCOc1ccc(CCNC(=O)C2CCCN(c3nnc(-n4cccc4)s3)C2)cc1OCC (stereo not given)	49.4	0.0319	0.5	0.4	x	60.5*
Cc1ccc(C)c(OCC(O)CN2CCCCC2C)c1 (stereo not given)	52.7*	0.408	0.5	1.1	-5.96*	-9.8
CCOc1ccc(N(CC(=O)Nc2ccc(OC)cc2)S(=O)(=O)c2c(C)noc2C)cc1	6.6	0.66	0.9	0.9	-0.0481	7.9
Cc1ccc(Cn2cnc3ccccc32)cc1	77.3*	-0.382	0.2	0.4	x	57.9*
O=C(OCc1ccccc1)C1=[N+]([O-])OC(C(=O)OCc2ccccc2)C1c1c[nH]c2ccccc12 (stereo not given)	83.7*	-0.581	0.2	0	x	95.9*
O=C1CC(c2ccccc2)CC(O)=C1C=NCCN1CCN(C(=O)Nc2ccccc2)CC1 (stereo not given)	26.6	-1.14	0.7	0.9	-0.113	11.9
CCCNS(=O)(=O)c1ccc(OC)c(Cl)c1Cl	52.6*	-0.0313	0.5	0.9	x	9.7
CCc1cccc(CC)c1-n1c(SCn2nnc3ccccc3c2=O)nnc1-c1cccnc1	96.2*	0.193	0	0.1	x	93.3*
N#Cc1c(NC(=O)CN2CCOCC2)oc(-c2ccccc2)c1-c1ccccc1	12.0	-0.198	0.9	0.6	x	44.6
O=C(COC(=O)c1cc([N+](=O)[O-])ccc1NCc1ccccc1)NC1CCCc2ccccc21 (stereo not given)	19.9	0.858	0.8	0.3	x	69.3*
Cc1cc(C)c2c(n1)sc1c(N3CCOCC3)ncnc12	x	x	x	x	2.83*	x
O=C(Nc1nc2ccccc2s1)C1CCCN1S(=O)(=O)c1ccc(Cl)cc1 (stereo not given)	95.6*	1.06	0	0	0.626	97.2*
C=C1CCN([C@H](C(=O)NCc2ccc(Cl)cc2)C(C)C)S(=O)(=O)c2ccccc21	x	0.0284	x	x	x	x
Cc1ccnc(-n2c(CCN3C(=O)c4ccccc4C3=O)nc3ccccc3c2=O)c1	59.9*	0.838	0.4	0.3	0.385	69.0*
Cc1ccc(CNCc2ccccc2Cl)cc1	99.0*	-0.0146	0	0.8	x	21.1
CCCN(CCO)Cc1cccc(Cl)c1	7.1	-0.409	0.9	1	-0.00547	-4.8
COc1cc(C)nc(N2CCC(C(=O)NC3CCCCC3)CC2)n1	45.8	0.504	0.5	0.7	0.82	27.9
Nc1c(Br)cc(Br)c(N2CCCC2=O)c1Br	54.4*	-0.417	0.5	4.3*	-0.0181	-326.9
CCCOc1ccc(-c2nnn(CC(=O)Nc3cccc(C(=O)OC)c3)n2)cc1	32.7	-1.87	0.7	0.1	-0.927	91.7*
SMILES	CYP2C19 inh	hDAT+cocaine	CYP2C19 activ	CYP2C9 activ	D1 allo mod	CYP2C9 inh
c1ccc(C2COC(c3cccs3)=N2)cc1 (stereo not given)	61.5*	-0.189	0.4	0.9	-0.511	7.7
CC(C)c1ccc(C(=O)CSc2n[nH]c(-c3ccncc3)n2)cc1	92.6*	-0.29	0.1	0.1	x	94.3*
COc1ccc(Cl)cc1-c1nc(-c2ccc(NC(=O)c3ccncc3)cc2)no1	x	-0.475	x	x	1.32	x
CC(C)(O)[C@@H]1[C@@H]2C[C@@]3(CC[C@]4(C)C(CCC5[C@@]6(C)CC[C@H](O)C(C)(C)C6CC[C@]54C)[C@@H]13)C(=O)O2 (stereo not given in full)	x	0.529	x	x	x	x
COc1ccc(-c2nc(CN3CCC(C(=O)NC(C)C)CC3)c(C)o2)cc1OC	x	x	x	x	0.00155	x
Cc1ccc(NC(=O)CSc2n[nH]c(-c3ccncc3)n2)cc1C	62.8*	0.379	0.4	0	x	96.7*
Cc1cc(C(=O)NNC(=S)NC(=O)/C=C/c2ccccc2Cl)n[nH]1	-16.1	-0.017	1.2	0.7	x	26.9
CCO[C@H]1OC(C(=O)Nc2ccccc2)=C[C@@H](C)[C@@H]1CCCO	x	0.0359	x	x	x	x
N#Cc1c(NC(=O)CSc2n[nH]c(Cc3ccccc3)n2)oc(-c2ccccc2)c1-c1ccccc1	91.1*	0.673	0.1	0	-0.117	98.9*
Cc1ccc(-c2[nH]c(=O)n3ccncc23)s1	x	-0.686	x	x	-0.131	x
CC(C)COC(=O)NCCOC(=O)Nc1cccc(Cl)c1	95.2*	0.419	0	0.2	-0.959	80.3*
Cc1ccc(S(=O)(=O)N(C)CC(=O)N2CCCC2)cc1	x	-1.75	x	x	x	x
CN(C(=O)COc1ccccc1)c1nnc(-c2cccnc2)s1	33.8	-0.341	0.7	0.8	-0.203	22.9
Cc1ccc(C(=O)NCc2ccc(Cl)c(Cl)c2)o1	84.5*	0.452	0.2	0.7	0.234	34.9
COc1ccc(C(O)P(=O)(O)CCc2ccccc2)cc1 (stereo not given)	-19.0	-2.4	1.2	1.2	0.633	-21.6
COC(=O)C(O)(CC(=O)Nc1ccc(OC(F)(F)F)cc1)C(F)(F)F (stereo not given)	8.0	0.401	0.9	0.8	2.49	16.9
O=C(Nc1ccc(Cc2ccncc2)cc1)c1ccc(Cl)c([N+](=O)[O-])c1	77.4*	0.835	0.2	0.2	x	76.1*
O=C(CSc1nnnn1C1CCCC1)NCc1ccc2c(c1)OCO2	36.1	0.464	0.6	0.4	2.03	60.9*
CSCc1cc(N2CCOCC2)nc(SCc2ccc(Cl)c(Cl)c2)n1	52.6*	0.379	0.5	0.5	x	48.6
CCc1cccc2c(SCC(=O)NCC3CCCO3)nc(-c3ccc(F)cc3)nc12 (stereo not given)	1.9	-0.084	1	0.6	x	41.1
Cc1ccc(NC(=O)CNc2ccc(OC(C)C)cc2)cc1	32.9	0.125	0.7	0.3	x	70.2*
CCOC(=O)C1CCCN(C(=O)c2cn(CC(C)C)c(=O)c3cc(OC)c(OC)cc23)C1 (stereo not given)	x	-1.49	x	x	0.392	x
CN1C(C(=O)NCc2ccc(OC(F)(F)F)cc2)CC2Cn3c(nc4cc5ccccc5cc43)C21 (stereo not given)	x	0.589	x	x	x	x
